Numbering of substitutions follows the chain as printed. In all, about 5,800 sequences were measured (“enrichment r”: median about 0.68, highest 2% from about 11 on). The list comes from a sample in which the highest values are over-represented; it also holds similar and randomly drawn sequences.
T1: UNK ZnF1-6 (called full-length) (human, UniProt Q9C0B0 30-357)
T1 sequence: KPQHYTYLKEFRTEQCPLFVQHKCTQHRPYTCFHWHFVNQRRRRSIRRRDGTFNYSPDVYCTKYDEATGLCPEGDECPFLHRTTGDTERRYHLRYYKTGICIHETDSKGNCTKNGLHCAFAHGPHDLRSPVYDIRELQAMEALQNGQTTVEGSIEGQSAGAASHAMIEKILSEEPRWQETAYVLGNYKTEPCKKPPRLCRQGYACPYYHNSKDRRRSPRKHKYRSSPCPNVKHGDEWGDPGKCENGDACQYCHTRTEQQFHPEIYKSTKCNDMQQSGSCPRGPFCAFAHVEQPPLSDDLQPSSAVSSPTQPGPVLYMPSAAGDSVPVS

B1: chr1:225494445:225494546:-|3pUTR|ENSG00000154380|msi1|total|mutant (ssRNA)
RNA: GGGAGUUCUACAGUCCGACGAUCUUGGGUGUUCCCUCUUCUUAUUUUCUCUCUGCCCACCUUGACACAGUAACUUCCUCUUACCGUCAAGAUGAUGAUUAAGUGUUUAAUUUUUAUUCCAUUUUGUUCUGCAACACGUUCAGGCAACAGAGGAUUGAGCAUCA
B2: ENSG00000070961:be:win_5551|3pUTR|ENSG00000070961|bound_else_gene|NA|bound_elsewhere_windowed (ssRNA)
RNA: GGGAGUUCUACAGUCCGACGAUCAAUUGUACAUUUAUUCAUCAGGUAUUUAUAGUGAAUCAUACUGUAAAAAAGAGGUAGCAUGAUAUGCUGGAAAGCAUAUUAGACUAGGAGUCAAGACCUGGUUUCUAGUCUUGGUUUUGCCAACAGAGGAUUGAGCAUCA
B3: chr3:125228010:125228111:-|3pUTR|ENSG00000163848|msi1|total|mutant (ssRNA)
RNA: GGGAGUUCUACAGUCCGACGAUCAGUUCUCUUCAUAUUUCAUAACUACAUUUCAAUAAUUCUAAACUUUCUACAUUGAUUUUCCGAUACUUAUUUUUCAAGCUUGGUUUCUCAGCUGAUCAGAUGAAUUUAUUCAACUUCAAUCAACAGAGGAUUGAGCAUCA
B4: chr11:58422334:58423261:-|CDS|ENSG00000172365|control|control|control (ssRNA)
RNA: GGGAGUUCUACAGUCCGACGAUCACACACUAGUGAGGUGAUUCUGGUUUUUAUGUCAAGCUUUAAUAUCUUUUUUGUUCUUCUAGUUAUCUUUAUCUCCUACUUGUUCAUAUUCAUCACCAUCUUGAAGAUGCAUUCAGCUAACAACAGAGGAUUGAGCAUCA
B5: chr6:52791370:52791857:-|three_prime_utr|ENSG00000243955|control|control|control (ssRNA)
RNA: GGGAGUUCUACAGUCCGACGAUCGCUAAUGAACUCUUUCAAAUUAUAUGCUAAUUAAAUAAUACAACUCCUAUUCGCUGACUUAGUUAAAAUUGAUUUGUUUUCAUUAGGAUCUGAUGUGAAUUCAGAUUUCCAAUCUUCUCCCAACAGAGGAUUGAGCAUCA
B6: chr12:64147824:64147925:+|3pUTR|ENSG00000196935|unk|FALSE|unique (ssRNA)
RNA: GGGAGUUCUACAGUCCGACGAUCCAUCUCUGUGGUGUCUUUGUUCCUUUCCUUUCAUUCAUCACUACUUUCUCCUUGACAGCUAGCUUGCAUUAAAUAAUGUGAAACUUUUACCUUUAAAAUAUUUUUUUAUCUCACUUUCAUCAACAGAGGAUUGAGCAUCA
B7: chr3:125228010:125228111:-|3pUTR|ENSG00000163848|msi1|FALSE|unique (ssRNA)
RNA: B3 RNA with C83U, C84A
B8: chr16:18805221:18805325:-|3pUTR|ENSG00000157106|unk|FALSE|bound_elsewhere (ssRNA)
RNA: GGGAGUUCUACAGUCCGACGAUCAAGAAUUCUAUGUUCUGAAAUGCACACUUUUAGAAUGUUUUUCUUUGAAAACAGGCUAAUAGUUUUUUCUUUUUUUGACAAAGUUUCAGCUCCUCUUUAAAGUUAUUGUGUCAUUUUUCUCAACAGAGGAUUGAGCAUCA
B9: chr20:3933335:3933436:-|3pUTR|ENSG00000101236|msi1|total|mutant (ssRNA)
RNA: GGGAGUUCUACAGUCCGACGAUCUUACAACACCUGCUAUCAAAUCAUCUAAGCUGAAAACAUGAGAUGCGCUUGGAAAGGCCCCGUCAGAAGCCAUUUCCUCUUAUCAUUUCCCUCUCCUAUGCACCAGUAAGGCCCGUCCAGCAACAGAGGAUUGAGCAUCA
B10: chr7:103374401:103374592:-|CDS|ENSG00000170615|control|control|control (ssRNA)
RNA: GGGAGUUCUACAGUCCGACGAUCCCUGCCCUAUGGGAGCUGCUGUUCCACAGCAUUCAUGAUGCAGUUUUAGGCAGCCAACUUAGAGAGGCACUUGCUGAACAGGAAGCCUCGGCUCCCCCUUCCCAGGAGGACUUGGAGCCCCAACAGAGGAUUGAGCAUCA
B11: chr1:228494639:228494729:+|3pUTR|ENSG00000168159|msi1_unk|FALSE|overlapping (ssRNA)
RNA: GGGAGUUCUACAGUCCGACGAUCGCCAUCGUGUCUCAUCUUGCUGUUAUCUCUAGCUCUUUCCCUCCUCCCAUUUCCUUUAGUAGUUGAAUUUUGCAAAGCUUGUAGCAGUAGCUCAGUUGCCUGCAGCAUCCUUGUGUGUAGCAACAGAGGAUUGAGCAUCA
B12: chr22:21921976:21922077:-|3pUTR|ENSG00000100034|msi1|FALSE|unique (ssRNA)
RNA: GGGAGUUCUACAGUCCGACGAUCGACUGCAGUGGGCUCGGAUAGGCCCAUUGAGGUUUUUAGAAAAGCAGGAUUUGUUUUGUUAGGGAGGCAUGAUUUUGGUGAGAUCUUUCUGGAAGAGUUUUCCGCCUCUUUGUGAUGCUGCAACAGAGGAUUGAGCAUCA
B13: chr11:64204363:64204470:+|3pUTR|ENSG00000168439|unk|FALSE|unique (ssRNA)
RNA: GGGAGUUCUACAGUCCGACGAUCGCCCUCGAGUUCCAUGUCUCUUUCCCCUGCCCCUAGUUGCUGUCUCGGCUGCUCUCCCAUAGUUGGUUUUUUUUUUAUUUGGGGCAGUGGGCAUGUUAUGGGGAGGGGAGGGGGUUCUUCCAACAGAGGAUUGAGCAUCA
B14: chr11:134247321:134247422:+|3pUTR|ENSG00000151502|unk|FALSE|unique (ssRNA)
RNA: GGGAGUUCUACAGUCCGACGAUCCCUUUUCAGAGCAUGAGGUCAGGCUCUGUAUCCCUCCUUUUCCUAGCUGAUAUUCUAACUAGAAGCAUUUGUCAAUUCCUUUGCCUCCCAACUGACAACACACGUUCAUUUUCCAACCUUCAACAGAGGAUUGAGCAUCA
B15: chr1:180885099:180885158:+|3pUTR|ENSG00000143324|msi1_unk|FALSE|overlapping (ssRNA)
RNA: GGGAGUUCUACAGUCCGACGAUCAGCUGAAGCUAUGCCUUAUUAUGCAUCCACAUGUAUGGUCCCUGUAGCGUGACCUUUACUAGCUCUGAAUCAGAAGACAGAGCUAUUUCAGAGGCUCUGUGUGCCCUCACUAGAUAGUUUCAACAGAGGAUUGAGCAUCA
B16: chr5:97028609:97028710:+|3pUTR|ENSG00000113441|msi1|FALSE|bound_elsewhere (ssRNA)
RNA: GGGAGUUCUACAGUCCGACGAUCUUGCAAAAGCCAAGGUAAAGCCAGGAUCGCUGCCAAGUUGUUUGCACUCUUUGGAGUUCUAGUUAGCUCAGGGCCUGACUGUAUUUUUCAUCCAUCUUUUCUGAAGUGUCUUUGGGCAGUCAACAGAGGAUUGAGCAUCA
B17: chr16:87831719:87831834:-|3pUTR|ENSG00000103257|msi1_unk|total|mutant (ssRNA)
RNA: GGGAGUUCUACAGUCCGACGAUCCCUGCGUUUGGAGGCCCCUGGGCUCUCACCCAGUCCCCACCCGCCUGCAGAGAGGGAACCCGGGCACCCCUUGUUUCUGUUGUUCCCGUGAAUUUUUUUCGCUAUGGGAGGCAGCCGAGGCAACAGAGGAUUGAGCAUCA
B18: chr8:100258838:100258944:-|CDS|ENSG00000034677|unk|FALSE|unique (ssRNA)
RNA: GGGAGUUCUACAGUCCGACGAUCAGUGAAUUUGAGGCUCCAUCCCUCAGUGACAGUAUGCCUUCUGUAGCAGAUUCUCACUCUAGUCAUUUUUCUGAAUUUAGUUGUUCUGACCUAGAAAGCAUGAAAACUUCUUGUAGUCAUCAACAGAGGAUUGAGCAUCA
B19: chr14:75134463:75134564:-|3pUTR|ENSG00000170348|msi1|FALSE|unique (ssRNA)
RNA: GGGAGUUCUACAGUCCGACGAUCCUGUUUGGACUAUGUUUUCUUUUCUUCUCCCACUUGCUCAGCAGCUUGGGCUUCCAUUCUAGUUCUUUUACCAAGAUUUUUGUGUGACCAUGUUGACUUCAUUUGGAUUGCCCUCUUUCACAACAGAGGAUUGAGCAUCA
B20: chr17:58090057:58090109:+|3pUTR|ENSG00000264364|msi1_unk|FALSE|overlapping (ssRNA)
RNA: GGGAGUUCUACAGUCCGACGAUCGGGUAGGAUUAGCUUGAAUCUUUUUUUUCUUUACAUUUUUCUCCUGUCUGCUCCCUGCUUAGCCCUCAGUUUCCUCAUUCCUCUGGAGUUCUCUUAGAGCAGCCCCUGUUGUUAGUUGGCCAACAGAGGAUUGAGCAUCA
B21: chr1:88684422:88684524:+|5pUTR|ENSG00000065243|unk|FALSE|unique (ssRNA)
RNA: GGGAGUUCUACAGUCCGACGAUCUCGAUGAACCGGACGGAAUAAGCCGCGCCUCCAGCAGGGGCUGCGCCUCCAUGAAUCCCUAGUUGUUUUUUUUUUUUUCUUUCUCUCCCCUCUCCUCACCCCCACCCCGAGCCCCGUCCCCAACAGAGGAUUGAGCAUCA
B22: chr1:88684422:88684524:+|5pUTR|ENSG00000065243|unk|total|mutant (ssRNA)
RNA: B21 RNA with U83C, A84C

Molecular target: T1, UNK ZnF1-6 (called full-length)
Assay: nsRBNS (natural sequence RNA bind-n-seq); RBNS binding buffer (assumed for nsRBNS): 25 mM Tris pH 7.5, 150 mM KCl, 3 mM MgCl2, 0.01% Triton X-100, 500 ug/ml BSA, 20 U/ml SUPERase-In, 4 C; UNK is unkempt and MSI1 is Musashi-1; names of the RNAs are library labels; protein concentration not given here; high values mean tight binding

Row | Binder | binding signal [enrichment R]
1 | B1 | 0.642
2 | B2 | 0.3
3 | B3 | 15.6
4 | B4 | 12.5
5 | B5 | 6.55
6 | B6 | 10.6
7 | B7 | 3.33
8 | B8 | 0.773
9 | B9 | 0.525
10 | B10 | 0.733
11 | B11 | 14.7
12 | B12 | 0.813
13 | B13 | 20.5
14 | B14 | 2.72
15 | B15 | 2.64
16 | B16 | 0.475
17 | B17 | 0.698
18 | B18 | 13.2
19 | B19 | 0.995
20 | B20 | 4.34
21 | B21 | 39
22 | B22 | 3.43
